Experimental data published in the supplement of paper PMC9177965.

Experiments:
[1] = test system: HT29 RNF43 G659fs (RNF43 659mut, CRISPR-edited); experiment: cell viability activity relative to DMSO (negative = inhibition); higher = more viable cells (less growth inhibition); settings: 5 µM; 96 h
Protocol: (§1)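 Broad Repurposing Library primary screen at a single dose of 5 uM. HT29 sg-Ctrl and HT29 RNF43 G659fs CRISPR-edited isogenic cells were seeded at 2500 cells/well in 384-well plates in duplicate and treated for 96 h. Viability was read by CellTiter-Glo and reported as % activity relative to DMSO, with MG132 as the positive control (negative = growth inhibition).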

[2] = test system: HT29 sg-Ctrl (RNF43 wildtype); experiment: as above; settings: 5 µM; 96 h
Protocol: as §1

Row | SMILES | cell viability activity [1] | cell viability activity [2]
1 | CC(C)(C)c1cc(NC(=O)Nc2ccc(-c3cn4c(n3)sc3cc(OCCN5CCOCC5)ccc34)cc2)no1 | -46.2% | -40.7%
2 | Cc1nc(NC(=O)N2CCC[C@H]2C(N)=O)sc1-c1ccnc(C(C)(C)C(F)(F)F)c1 | -49.8% | -16%
3 | Cc1cccc(C)c1NC(=O)CN1CCN(CCCC(c2ccc(F)cc2)c2ccc(F)cc2)CC1 | -28.2% | -46%
4 | O=C(NNc1nc2cc(F)ccc2n2cccc12)c1cnccn1 | -82.8% | -88.3%
5 | COC(=O)Nc1ccc(-c2nc(N3CCOCC3)c3cnn(C4CCN(C(=O)OC)CC4)c3n2)cc1 | -50% | -38%
6 | Nc1ncnc2c1c(-c1cnc3[nH]ccc3c1)nn2C1CCCC1 | -84.8% | -78.7%
7 | C1CCC(C(CC2CCCCN2)C2CCCCC2)CC1 (centres undefined) | -92.4% | -89%
8 | CCCCCCCCCCCCCCCC[N+](C)(C)C | -84.6% | -74.2%
9 | OCCNCCCOc1cccc(Cl)c1Cl | -45.4% | -43.2%
10 | Cc1c(C(=O)Nc2ccc(N3CCC(N4CCOCC4)CC3)c(C#N)c2)cnn1-c1ccc(Cl)cc1 | -36.4% | -33.4%
11 | CNCc1ccc(-c2cc(-c3nc(-c4ccc(S(=O)(=O)C(C)C)cc4)cnc3N)on2)cc1 | -78.3% | -74.5%
12 | C=CCc1cccc(/C=N/NC(=O)CN2CCN(Cc3ccccc3)CC2)c1O | -71.9% | -42.7%
13 | OCCCNc1cc(-c2ccnc(Nc3cccc(Cl)c3)n2)ccn1 | -86.6% | -86%
14 | CCCCCCCCN=c1ccn(CCCCCCCCCCn2ccc(=NCCCCCCCC)cc2)cc1 | -94.6% | -92.1%
15 | CN1CCCN=C1COC(=O)C(O)(c1ccccc1)C1CCCCC1 (centres undefined) | -55.3% | -50.3%
16 | COc1c(C)c2c(c(O)c1C/C=C(\C)CCC(=O)O)C(=O)OC2 | -22.3% | -27.7%
17 | C[C@]1(O)C[C@@H](c2nc(-c3ccc4ccc(-c5ccccc5)nc4c3)c3c(N)nccn32)C1 | -32.5% | -26.2%
18 | O=C(/C=C\n1cnc(-c2cc(C(F)(F)F)cc(C(F)(F)F)c2)n1)NNc1cnccn1 | -73.9% | -69.8%
19 | O=C(NC[C@H](O)CO)c1ccncc1Nc1ccc(I)cc1F | -83.4% | -91.2%
20 | Clc1ccccc1CNCC1CCC(CNCc2ccccc2Cl)CC1 (centres undefined) | -26.3% | -19.9%
21 | COC(=O)Nc1nc2cc(C(=O)c3cccs3)ccc2[nH]1 | -64.5% | -78.3%
22 | COc1cc(/C=C/c2ccc(OC)cc2OC)cc(OC)c1 | -65.4% | -75.7%
23 | O=C1NCN(c2ccccc2)C12CCN(CCCC(c1ccc(F)cc1)c1ccc(F)cc1)CC2 | -27.2% | -69.5%
24 | CC[C@@H]1C(=O)N(C)c2cnc(Nc3ccc(C(=O)N[C@H]4CC[C@H](N5CCN(CC6CC6)CC5)CC4)cc3OC)nc2N1C(C)C | -66.4% | -77.9%
25 | Cn1cc(-c2ccncc2)c(-c2ccc(OCc3ccc4ccccc4n3)cc2)n1 | -46.2% | -38.8%
26 | N#Cc1cc2c(OCC(O)CN3CCN(C(c4ccccc4)c4ccccc4)CC3)cccc2[nH]1 (centres undefined) | -23.9% | -20.5%

Row | SMILES | cell viability activity [1] | cell viability activity [2]
27 | Cc1cc(O)c(-c2ccc([C@@H](C)CN)cc2)c2c1[nH]c(=O)c1sccc12 | -92.6% | -92.7%
28 | CCCS(=O)(=O)Nc1ccc(F)c(C(=O)c2c[nH]c3ncc(Cl)cc23)c1F | -46.8% | -47.2%
29 | COc1cccc(OCCCN)c1-c1cc(Nc2cnc(C#N)cn2)n[nH]1 | -78.2% | -86.9%
30 | CCN(CC)CC1CCN(c2ncc3ncnc(Nc4ccc(F)c(Cl)c4)c3n2)CC1 | -37.1% | -16.4%
31 | CCCOc1ccc2[nH]c(NC(=O)OC)nc2c1 | -69.6% | -55.8%
32 | CC(C=CC(=O)NO)=CC(C)C(=O)c1ccc(N(C)C)cc1 (centres undefined) | -95.2% | -94.9%
33 | CCN(CC)CCOc1ccc(C(=C(Cl)c2ccccc2)c2ccccc2)cc1 | -98.4% | -97.9%
34 | CC1(C)CC[C@]2(C(=O)O)CC[C@]3(C)[C@H](C(=O)C=C4[C@@]5(C)C=C(C#N)C(=O)C(C)(C)[C@@H]5CC[C@]43C)[C@@H]2C1 | -88.2% | -82.9%
35 | Cc1c(C(=O)N2CCOc3ccc(-c4ccc(N)nc4)cc3C2)ccc(S(C)(=O)=O)c1F | -41.2% | -32.1%
36 | c1ccc2c(CCNc3ccc(Nc4ccncc4)cc3)c[nH]c2c1 | -93.4% | -90.3%
37 | Cc1cccc(/C=N/Nc2cc(N3CCOCC3)n3nc(-c4ccncc4)cc3n2)c1 | -56.4% | -51.8%
38 | CCCCCC(O)c1cccc(OCc2ccc3ccccc3n2)c1 (centres undefined) | -71.3% | -64%
39 | COc1cc(N2CCC(N)CC2)ccc1Nc1ncc(Cl)c(-c2c[nH]c3ccccc23)n1 | -95.8% | -95.7%
40 | C[C@@H](Oc1cc(-c2cnn(C3CCNCC3)c2)cnc1N)c1c(Cl)ccc(F)c1Cl | -97.1% | -95.4%
41 | C[C@H]1O[C@@H](O[C@H]2[C@@H](O)C[C@H](O[C@H]3[C@@H](O)C[C@H](O[C@H]4CC[C@@]5(C)[C@H](CC[C@@H]6[C@@H]5CC[C@]5(C)[C@@H](C7=CC(=O)OC7)CC[C@]65O)C4)O[C@@H]3C)O[C@@H]2C)C[C@H](O)[C@@H]1O | -92.2% | -93.4%
42 | O=C(/C=C/c1cccc(S(=O)(=O)Nc2ccccc2)c1)NO | -88.3% | -73.9%
43 | CC1NC(=O)C(N)CNC(=O)C(C2CCN=C(N)N2)NC(=O)/C(=C\NC(N)=O)NC(=O)C(CNC(=O)CC(N)CCCN)NC1=O (centres undefined) | -29.5% | 0.515%
44 | CCCCc1oc2ccc(NS(C)(=O)=O)cc2c1C(=O)c1ccc(OCCCN(CCCC)CCCC)cc1 | -96.2% | -91.7%
45 | CC(C)C[C@H](NC(=O)CNC(=O)c1cc(Cl)ccc1Cl)B(O)O | -94.3% | -89.7%
46 | COc1cc(Nc2c(C#N)cnc3cc(OCCCN4CCN(C)CC4)c(OC)cc23)c(Cl)cc1Cl | -96.5% | -97.9%
47 | Nc1nc2[nH]cnc2c(=S)[nH]1 | -81.6% | -73.9%
48 | Cc1cc(N2CCOCC2)cc2[nH]c(-c3c(NC[C@@H](O)c4cccc(Cl)c4)cc[nH]c3=O)nc12 | -55% | -50.5%
49 | CC[C@@]1(O)C(=O)OCc2c1cc1n(c2=O)Cc2c-1nc1cc(F)c(C)c3c1c2[C@@H](N)CC3 | -91.7% | -90.4%
50 | CN1CCN(CCCN2c3ccccc3Sc3ccc(C(F)(F)F)cc32)CC1 | -34.4% | -18.8%
51 | Cn1cnc2c(F)c(Nc3ccc(Br)cc3F)c(C(=O)NOCCO)cc21 | -75.9% | -82.9%
52 | CN(c1ccccc1CNc1nc(Nc2ccc3c(c2)CC(=O)N3)ncc1C(F)(F)F)S(C)(=O)=O | -45.3% | -57.8%

Row | SMILES | cell viability activity [1] | cell viability activity [2]
53 | COc1ccc2c(O[C@@H]3C[C@H]4C(=O)N[C@]5(C(=O)NS(=O)(=O)C6CC6)C[C@H]5/C=C\CCCCN(C)C(=O)[C@@H]4C3)cc(-c3nc(C(C)C)cs3)nc2c1C | -30% | -23.2%
54 | Cn1ccc2cc(NC(=O)Nc3cccnc3)ccc21 | -29.2% | -52%
55 | O=C(Nc1ccncc1)Nc1ccc(-c2nc(N3CCOCC3)nc(N3C4CCC3COC4)n2)cc1 | -64.5% | -36.2%
56 | Cc1c(-c2ccc(O)cc2)n(Cc2ccc(OCCN3CCCCCC3)cc2)c2ccc(O)cc12 | -67.2% | -93.1%
57 | COc1cc2c(Oc3ccc(NC(=O)C4(C(=O)Nc5ccc(F)cc5)CC4)cc3F)ccnc2cc1OCCCN1CCOCC1 | -92.2% | -37.8%
58 | CCn1cc(-c2ccnc3[nH]c(-c4cccc(CN(C)C)c4)cc23)c(-c2ccc(NC(=O)N(C)C)cc2)n1 | -84.6% | -63.8%
59 | CON(C)C(=O)N1N=C(c2cc(F)ccc2F)S[C@@]1(CCCN)c1ccccc1 | -73.8% | -69.7%
60 | Clc1ccc(C2(c3ccc(-c4cn[nH]c4)cc3)CCNCC2)cc1 | -71.5% | -86.8%
61 | Nc1ccccc1NC(=O)c1ccc(CNC(=O)OCc2cccnc2)cc1 | -71.7% | -77.2%
62 | CN(C)C(=O)C(CCN1CCC(O)(c2ccc(Cl)cc2)CC1)(c1ccccc1)c1ccccc1 | -67.6% | -75.2%
63 | CCC[C@H](NC(=O)/C(C#N)=C/c1cccc(Br)n1)c1ccccc1 | -95.3% | -92.4%
64 | Cn1c(=O)n(-c2ccc(C(C)(C)C#N)cc2)c2c3cc(-c4cnc5ccccc5c4)ccc3ncc21 | -56.8% | -44.1%
65 | Cc1cc(Nc2ccc(NC(=O)c3ccc(Nc4ccnc5ccccc45)cc3)cc2)nc(N)n1 | -91% | -93.7%
66 | C=C[C@@](C)(/C=C/c1ccc(O)cc1)CCC=C(C)C | -39.5% | -49.8%
67 | O=C(NO)c1cnc(N2CCN(S(=O)(=O)c3ccc4ccccc4c3)CC2)nc1 | -64.4% | -48.5%
68 | CCOC(=O)[C@H](Cc1ccccc1)NC(=O)c1cc(Cl)c(OCCN2CCN(C)CC2)c(Cl)c1O | -34% | -41.2%
69 | CN1CCC(NC(=O)c2cc(-c3c(O)cc(O)cc3Oc3ccc([N+](=O)[O-])cc3)on2)CC1 | -26.7% | -21.1%
70 | CN(C)CCCC(=O)Nc1ccc(C(=O)Nc2cccc(Nc3ncc(Cl)c(-c4c[nH]c5ccccc45)n3)c2)cc1 | -70.8% | -78.1%
71 | CC(C)(C)c1nc(-c2cccc(NS(=O)(=O)c3c(F)cccc3F)c2F)c(-c2ccnc(N)n2)s1 | -69.4% | -68.4%
72 | OCc1ccc(-c2ccc(-c3ccc(CO)s3)o2)s1 | -51.5% | -42.8%
73 | Cn1c(=O)c(F)c(Nc2ccc(I)cc2F)c2c(=O)n(C[C@@H](O)CO)cnc21 | -86.8% | -90.5%
74 | C[C@@H](Oc1ccc2[nH]nc(/C=C/c3cnn(CCO)c3)c2c1)c1c(Cl)cncc1Cl | -87.9% | -88.8%
75 | CC(C)(N)c1cc(C(=O)N[C@@H]2CCc3ccc(Oc4ccnc5c4CCC(=O)N5)cc3C2)cc(C(F)(F)F)c1 | -57.8% | -59.3%
76 | Cc1cc(-c2ccc(/N=N/c3ccc4c(S(=O)(=O)O)cc(S(=O)(=O)O)c(N)c4c3O)c(C)c2)ccc1/N=N/c1ccc2c(S(=O)(=O)O)cc(S(=O)(=O)O)c(N)c2c1O | -43.7% | -20.4%
77 | CCc1cccc(CC)c1NC(=O)N1Cc2[nH]nc(NC(=O)c3ccc(N4CCN(C)CC4)cc3)c2C1 | -46.8% | -21.2%
